We go through 5 compounds from PubChem BioAssay.

By inhibition is commonly meant the relative decrease from the control value, in per cent.

Records with an inconclusive call do not appear. The source made the active and inactive calls.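 How the source made its calls, unless noted: active means aptamer binding inhibition above 30%, about 3 SD of noise from non-fluorescent compounds; inactive means inhibition at or below 30%.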

The nature of experiment [1]: rapamycin-like changes in RPL19A-GFP expression – cell-based, S. cerevisiae, multiplex flow cytometry, primary screen (AID 1862; in the data active means percent of DMSO control GFP below about 86%;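 further: lower values mimic rapamycin by blocking the RPL19A rise seen in DMSO cells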). The settings on record: S. cerevisiae RPL19A-GFP strain, flow cytometry fluorescence, 3 h; at 10 µM; stronger effect = lower value. (Flow cytometry measures light scatter and fluorescence of single cells or particles in a stream.)
Experiment [2] is described as follows: TOR pathway GLN3 branch reporter MEP2-GFP changes – S. cerevisiae, multiplex flow cytometry, primary screen (AID 1867;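 active means GFP response, as percent of the DMSO control, above the screen-wide mean plus 3 SD, about 139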;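 further: median GFP channel fluorescence of barcode-gated MEP2-GFP cells measured by flow cytometry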). The settings on record: S. cerevisiae MEP2-GFP strain, 3 h, at 10 µM, stronger effect = higher value, 100% means same as DMSO wells.
A short description of experiment [3]: TOR pathway RTG branch CIT2 reporter changes – S. cerevisiae, GFP fusion, multiplex flow cytometry, primary screen (AID 1870;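 active means percent response above a set limit, the screen-wide mean plus 3 SD, cut at about 130% in these data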;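 further: barcoded CIT2-GFP strain pooled with four other GFP strains with rapamycin as positive control; median GFP fluorescence per well over plate mean of DMSO wells so 100% = DMSO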). The settings on record: S. cerevisiae CIT2-GFP expression, 3 h, at 10 µM, stronger effect = higher value.
A short description of experiment [4]: TOR pathway LAP4-GFP level changes – S. cerevisiae, multiplex flow cytometry, primary screen (AID 1873;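 active means GFP signal, as percent of the solvent control, above the screen mean plus 3 SD, about 149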). To be noted: S. cerevisiae LAP4-GFP expression, 3 h, at 10 µM, stronger effect = higher value.
Experiment [5] is described as follows: yeast AGP1-GFP level changes, GLN3 branch – cell-based, multiplex flow cytometry, S. cerevisiae, primary screen (AID 1887;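 active means GFP signal above the screen-wide mean plus 3 SD, that is over about 124.5% of the solvent control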;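 further: AGP1-GFP fusion strain of S. cerevisiae within a five-strain barcoded multiplex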). The settings on record: 3 h, at 10 µM, stronger effect = higher value.
Experiment [6] in a line: reduced mouse 2C T cell binding to pMHC/ICAM-1 vesicles – MLPCN validation set, flow cytometry, LFA-1/ICAM-1 modulator project, pilot screen (AID 2523;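 active means response below a set limit, under 55% cells CD8-positive and vesicle-bound, and CD8 cells' 90th-percentile brightness under 279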;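 on vesicle binding response: mean PE anti-B7-1 fluorescence of CD8+ cells relative to row control; 100% = QL9-loaded vesicles with DMSO vehicle in the same plate row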). The settings on record: 2C mouse CD8+ T cells, at 7 µM, stronger effect = lower value; double positive events: measured here: CD8+/vesicle+ event percentage.
Experiment [7] has as its target Integrin beta-1 (Homo sapiens) + Integrin alpha-4 (Homo sapiens) (UniProt P13612+P05556). The experiment can be described thus: alpha4beta1 integrin LIBS antibody binding reduction – U937 cells, HUTS-21 mAb, flow cytometry, validation set, VLA-4 allosteric modulator project, pilot screen (AID 2674;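 active means inhibition above 50%, about 3 SD of the validation set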;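 further: antibody binding induced by the VLA-4 ligand LDV present at three times its Kd; 0% = LDV ligand with antibody and no compound and 100% = antibody without LDV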). To be noted: HUTS-21 LIBS mAb binding, at 6.7 µM, stronger effect = higher value, binding induced by LDV ligand.

Experiment [8] is described as follows: calorie-restriction mimetic ROS inhibitors, yeast – validation compound set, pilot screen (AID 2706;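 active means superoxide response below 65% of plate, a cut near 3 SD across the whole screen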;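 further: yeast exposed to compound for one week at 30 degrees C before staining; 100% = mean of all compound wells on the same plate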). The settings on record: S. cerevisiae aging, superoxide DHE fluorescence; at 10 µM, stronger effect = lower value.
In experiment [9] the target is Beta-adrenergic receptor kinase 1 (Homo sapiens) (UniProt P25098). The experiment can be described thus: GRK2 binders displacing RNA aptamer, biochemical, validation, human GRK2, bead flow cytometry (AID 488806). The settings on record: bead-bound GRK2, FAM-aptamer displacement, at 10 µM, stronger effect = higher value.
Experiment [10] deals with AP-2 complex subunit beta (Homo sapiens) (UniProt P63010). The experiment can be described thus: beta-arrestin/AP2 interaction blockers – biochemical, validation set, GST-AP2 beads, flow cytometry, pilot screen (AID 504541;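 active means inhibition above 54%, about 3 SD of non-fluorescent compounds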;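 further: AP2 carries R879A mutation and is captured from E. coli lysate; bead-bound FITC arrestin peptide fluorescence measuring arrestin peptide binding to AP2; 0% = DMSO wells and 100% = excess unlabeled arrestin peptide control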). The settings on record: FITC arrestin peptide, at 10 µM, stronger effect = higher value, AP2 beta2 appendage fragment, R879A mutant.
Experiment [11] can be described thus: cytosolic pH regulators acting via V-ATPase – S. cerevisiae, pHLuorin, HTS validation (AID 504600; in the data active means response above about 15%;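 further: plate controls were DMSO for no effect and reference compound for full effect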). To be noted: V-ATPase proton transport, at 10 µM, stronger effect = higher value.
For experiment [12], the system named is anti-desmoglein-3 scFv antibody binding to human DSG3. The experiment can be described thus: blockers of pathogenic pemphigus antibody–desmoglein-3 binding – biochemical, validation compound set, bead-based, flow cytometry, pilot screen (AID 588368;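 active means binding below the plate cutoff, the plate median minus 3 SD, with a reading above zero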;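 further: signal is the median channel fluorescence of bead-bound GFP antibody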). The settings on record: Protein G beads, DSG3-Fc, scFv-GFP binding, at 10 µM, stronger effect = lower value.
The nature of experiment [13]: Nile Red efflux blockade in pump-expressing yeast – validation compound set, multiplex, phenotypic, pilot screen (AID 588506;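 active means efflux inhibition above 0.42, the validation set average plus 4 SD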;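 further: Nile Red retained in cells so higher fluorescence means more efflux inhibition; 0 = negative control wells and 1 = enniatin B 25 µM full block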). The settings on record: S. cerevisiae pump-expressing triplex, Nile Red efflux flow cytometry; at 10 µM; stronger effect = higher value; the pumps come from Candida albicans.
Experiment [14] concerns the target ATP-binding cassette sub-family B member 6 (Homo sapiens) (UniProt Q9NP58). In words: blockers of ABCB6-driven porphyrin uptake – K562-ABCB6 cells, flow cytometry, validation set, pilot screen (AID 588550;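 active means inhibition above the screen-wide mean plus 3 SD, about 51%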;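 further: 0% = DMSO wells and 100% = benzethonium chloride 70 µM positive control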). To be noted: K562-ABCB6 porphyrin accumulation, 1 h, at 10 µM, stronger effect = higher value.
The nature of experiment [15]: AML differentiation inducers, ER-HoxA9 marrow cells – cell-based, GFP/MAC1 double positive, flow cytometry, validation set, primary screen (AID 588685;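 active means differentiation response of at least 50%, scaled between solvent and reference control, from cells with both markers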;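 further: compound exposure lasts four days before antibody staining and flow analysis; 0% = DMSO wells and 100% = 5 µM fulvestrant positive control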). To be noted: stronger effect = higher value, normalized: vehicle 0, fulvestrant 100.

ATP-binding cassette sub-family B member 6 (Homo sapiens), sequence (Q9NP58 whole entry, looked up): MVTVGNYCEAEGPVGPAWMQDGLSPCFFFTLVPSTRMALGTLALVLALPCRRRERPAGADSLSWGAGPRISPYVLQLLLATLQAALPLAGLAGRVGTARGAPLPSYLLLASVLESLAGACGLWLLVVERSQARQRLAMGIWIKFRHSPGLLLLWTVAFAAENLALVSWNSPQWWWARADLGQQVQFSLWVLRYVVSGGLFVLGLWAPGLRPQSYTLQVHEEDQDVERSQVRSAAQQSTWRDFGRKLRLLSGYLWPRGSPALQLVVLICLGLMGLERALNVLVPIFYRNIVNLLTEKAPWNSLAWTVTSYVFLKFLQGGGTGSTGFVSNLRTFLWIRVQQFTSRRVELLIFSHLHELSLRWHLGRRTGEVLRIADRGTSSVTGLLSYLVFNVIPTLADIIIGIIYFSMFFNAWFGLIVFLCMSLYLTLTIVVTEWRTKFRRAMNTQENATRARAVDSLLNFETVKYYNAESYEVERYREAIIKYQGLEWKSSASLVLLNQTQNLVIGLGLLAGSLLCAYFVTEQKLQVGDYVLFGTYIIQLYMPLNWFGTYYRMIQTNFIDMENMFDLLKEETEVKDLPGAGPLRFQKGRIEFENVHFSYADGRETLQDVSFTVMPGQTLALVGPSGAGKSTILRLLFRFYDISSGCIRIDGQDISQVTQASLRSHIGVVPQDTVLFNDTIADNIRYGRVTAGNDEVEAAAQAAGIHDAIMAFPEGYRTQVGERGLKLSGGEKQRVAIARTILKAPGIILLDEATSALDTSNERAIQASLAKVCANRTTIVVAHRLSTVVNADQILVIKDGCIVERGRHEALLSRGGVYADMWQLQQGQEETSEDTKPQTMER
AP-2 complex subunit beta (Homo sapiens), sequence (P63010 whole entry, looked up, the tested form may be a part, one chain of several): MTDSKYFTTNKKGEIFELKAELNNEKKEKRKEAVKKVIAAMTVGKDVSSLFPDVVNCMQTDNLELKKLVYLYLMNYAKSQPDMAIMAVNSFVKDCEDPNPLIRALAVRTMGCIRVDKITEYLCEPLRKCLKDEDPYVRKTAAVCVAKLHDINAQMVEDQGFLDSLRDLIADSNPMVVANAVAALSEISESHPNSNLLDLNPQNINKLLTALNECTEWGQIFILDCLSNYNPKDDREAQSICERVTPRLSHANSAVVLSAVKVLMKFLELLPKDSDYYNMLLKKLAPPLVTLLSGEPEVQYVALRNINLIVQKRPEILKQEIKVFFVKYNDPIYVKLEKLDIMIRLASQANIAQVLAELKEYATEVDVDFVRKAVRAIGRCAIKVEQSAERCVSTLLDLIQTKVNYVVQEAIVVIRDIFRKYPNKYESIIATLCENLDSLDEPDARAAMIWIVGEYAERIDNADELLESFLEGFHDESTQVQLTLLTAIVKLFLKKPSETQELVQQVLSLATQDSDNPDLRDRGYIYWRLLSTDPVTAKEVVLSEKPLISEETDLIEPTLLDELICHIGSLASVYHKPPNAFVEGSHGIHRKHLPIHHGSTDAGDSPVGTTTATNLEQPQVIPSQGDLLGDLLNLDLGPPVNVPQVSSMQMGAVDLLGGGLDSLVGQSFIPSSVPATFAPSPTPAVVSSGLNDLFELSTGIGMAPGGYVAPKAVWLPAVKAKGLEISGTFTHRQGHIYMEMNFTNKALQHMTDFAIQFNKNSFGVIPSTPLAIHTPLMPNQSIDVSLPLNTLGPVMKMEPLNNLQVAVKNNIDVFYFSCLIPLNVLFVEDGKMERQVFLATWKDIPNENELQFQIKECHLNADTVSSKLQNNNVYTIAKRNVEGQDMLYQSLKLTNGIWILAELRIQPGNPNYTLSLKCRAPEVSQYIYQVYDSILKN
Beta-adrenergic receptor kinase 1 (Homo sapiens), sequence (P25098 whole entry, looked up): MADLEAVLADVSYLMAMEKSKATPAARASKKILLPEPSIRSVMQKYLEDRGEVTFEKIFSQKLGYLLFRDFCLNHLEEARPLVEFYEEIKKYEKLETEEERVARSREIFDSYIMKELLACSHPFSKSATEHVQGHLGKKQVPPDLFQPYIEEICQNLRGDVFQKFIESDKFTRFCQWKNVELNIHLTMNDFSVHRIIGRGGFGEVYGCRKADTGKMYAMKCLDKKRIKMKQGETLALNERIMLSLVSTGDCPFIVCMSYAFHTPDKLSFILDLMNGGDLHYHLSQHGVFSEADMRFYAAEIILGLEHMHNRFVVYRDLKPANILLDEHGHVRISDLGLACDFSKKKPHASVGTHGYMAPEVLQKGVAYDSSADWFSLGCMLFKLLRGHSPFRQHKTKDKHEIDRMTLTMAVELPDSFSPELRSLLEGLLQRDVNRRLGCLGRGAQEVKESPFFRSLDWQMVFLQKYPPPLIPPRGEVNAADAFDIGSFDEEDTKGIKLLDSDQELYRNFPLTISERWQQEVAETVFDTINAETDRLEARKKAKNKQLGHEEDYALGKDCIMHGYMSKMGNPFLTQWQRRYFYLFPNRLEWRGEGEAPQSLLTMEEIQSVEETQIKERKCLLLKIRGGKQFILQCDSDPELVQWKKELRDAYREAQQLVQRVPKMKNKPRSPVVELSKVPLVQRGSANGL
Integrin beta-1 (Homo sapiens) + Integrin alpha-4 (Homo sapiens), sequence (P05556 whole entry, looked up): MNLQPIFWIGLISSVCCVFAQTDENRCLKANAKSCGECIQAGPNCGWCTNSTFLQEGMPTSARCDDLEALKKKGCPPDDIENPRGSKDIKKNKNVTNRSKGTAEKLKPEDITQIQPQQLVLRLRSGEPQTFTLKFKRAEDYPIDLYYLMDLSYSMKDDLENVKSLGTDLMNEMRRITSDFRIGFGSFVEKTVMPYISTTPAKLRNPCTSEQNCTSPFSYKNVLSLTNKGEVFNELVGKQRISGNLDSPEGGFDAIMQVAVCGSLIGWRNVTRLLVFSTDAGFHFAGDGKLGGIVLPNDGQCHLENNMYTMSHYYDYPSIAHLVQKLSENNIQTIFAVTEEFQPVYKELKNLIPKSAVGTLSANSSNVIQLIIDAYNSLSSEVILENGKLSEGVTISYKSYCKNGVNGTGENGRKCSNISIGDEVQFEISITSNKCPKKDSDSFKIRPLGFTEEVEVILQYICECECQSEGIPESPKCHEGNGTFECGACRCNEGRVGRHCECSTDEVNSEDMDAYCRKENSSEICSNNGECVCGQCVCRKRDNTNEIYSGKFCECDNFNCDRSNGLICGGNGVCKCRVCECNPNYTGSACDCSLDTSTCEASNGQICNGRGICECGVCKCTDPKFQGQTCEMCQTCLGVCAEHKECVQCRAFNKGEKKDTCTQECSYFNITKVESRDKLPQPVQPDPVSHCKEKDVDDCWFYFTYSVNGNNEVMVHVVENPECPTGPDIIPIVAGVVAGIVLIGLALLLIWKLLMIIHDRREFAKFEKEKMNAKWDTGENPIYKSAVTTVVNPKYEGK
Integrin beta-1 (Homo sapiens) + Integrin alpha-4 (Homo sapiens), sequence (P13612 whole entry, looked up): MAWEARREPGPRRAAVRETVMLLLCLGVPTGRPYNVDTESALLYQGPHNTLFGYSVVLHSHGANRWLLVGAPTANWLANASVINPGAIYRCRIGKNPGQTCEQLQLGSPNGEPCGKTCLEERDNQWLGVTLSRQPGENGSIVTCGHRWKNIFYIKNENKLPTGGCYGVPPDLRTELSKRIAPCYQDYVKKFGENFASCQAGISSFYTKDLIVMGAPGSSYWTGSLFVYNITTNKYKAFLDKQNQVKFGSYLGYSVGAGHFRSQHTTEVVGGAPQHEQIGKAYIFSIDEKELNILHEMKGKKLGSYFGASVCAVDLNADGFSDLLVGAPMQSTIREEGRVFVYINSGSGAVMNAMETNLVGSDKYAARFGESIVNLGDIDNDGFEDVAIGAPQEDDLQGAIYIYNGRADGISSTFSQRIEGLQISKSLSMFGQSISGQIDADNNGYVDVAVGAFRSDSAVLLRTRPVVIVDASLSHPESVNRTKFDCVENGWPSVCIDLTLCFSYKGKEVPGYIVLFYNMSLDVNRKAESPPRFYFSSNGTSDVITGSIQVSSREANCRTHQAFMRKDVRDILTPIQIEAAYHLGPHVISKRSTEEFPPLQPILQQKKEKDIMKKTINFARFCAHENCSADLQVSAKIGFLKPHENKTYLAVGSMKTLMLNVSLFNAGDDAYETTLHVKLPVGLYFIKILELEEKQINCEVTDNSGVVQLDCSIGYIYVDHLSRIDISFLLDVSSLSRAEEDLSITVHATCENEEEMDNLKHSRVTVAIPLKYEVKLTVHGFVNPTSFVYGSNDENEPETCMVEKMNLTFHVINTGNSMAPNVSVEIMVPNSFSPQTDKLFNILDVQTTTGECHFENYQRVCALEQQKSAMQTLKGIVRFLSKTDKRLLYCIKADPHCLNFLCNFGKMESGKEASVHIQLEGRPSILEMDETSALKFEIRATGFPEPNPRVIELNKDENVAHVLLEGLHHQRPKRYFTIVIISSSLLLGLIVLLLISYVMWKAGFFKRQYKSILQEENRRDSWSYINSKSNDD

As to `CC(=O)Oc1cc(C(C)C)c(OCCN(C)C)cc1C`, in experiment [1], the percent of DMSO control GFP was 103% (inactive). Also, the GFP response vs DMSO was 104% (inactive) in experiment [2] and 97.4% (inactive) in experiment [4]. In addition, the percent response of DMSO control in [3] was 94.9% (inactive). For the same compound, the GFP response, % of DMSO in [5] is 99.9% (inactive). For the same compound, the double positive events in experiment [6] came to 52.8%. In addition, the vesicle binding response in [6] is 152% (inactive). In addition, the inhibition in [7] is -0.24% (inactive); in [10], -9.83% (inactive); in experiment [14], 10% (inactive). For the same compound, the superoxide response (% of plate) in [8] was 106% (inactive). In addition, the aptamer binding inhibition in experiment [9] is 6% (inactive). In addition, the response in experiment [11] is 8.27% (inactive). The binding (% of control) in experiment [12] was 95.2% (inactive). For the same compound, in experiment [13], the efflux inhibition (fraction of control) was 0.1 (inactive). For the same compound, the differentiation response in [15] was 19.2% (inactive).

`CCc1cc2c(=O)c(-c3nc4ccccc4n3C)coc2c(CN2CCN(C)CC2)c1O`: the percent of DMSO control GFP in experiment [1] was 107% (inactive). For the same compound, the GFP response vs DMSO in experiment [2] is 107% (inactive); in [4], 101% (inactive). The percent response of DMSO control in experiment [3] was 110% (inactive). Moreover, the GFP response, % of DMSO in experiment [5] was 100% (inactive). This compound showed a double positive events in experiment [6] of 49.7%. Also, the vesicle binding response in experiment [6] was 149% (inactive). Moreover, the figures for the inhibition in experiment [7], in experiment [10] and in experiment [14] were 17.5% (inactive), 2.16% (inactive) and 7% (inactive), respectively. Also, in experiment [8], the superoxide response (% of plate) is 105% (inactive). Also, the aptamer binding inhibition in experiment [9] was 2% (inactive). Further, the response in experiment [11] is 4.87% (inactive). Further, the binding (% of control) in experiment [12] was 102% (inactive). Moreover, the efflux inhibition (fraction of control) in experiment [13] was -0.54 (inactive). In [15], the differentiation response is -0.2% (inactive).

In the case of `COc1cc(OC)cc(C(=O)N[C@@H](CCSC)c2nc3ccccc3[nH]2)c1`, in experiment [1], the percent of DMSO control GFP is 98% (inactive). Also, the results for the GFP response vs DMSO in experiment [2] and in experiment [4] were 88.7% (inactive) and 91.3% (inactive), respectively. In experiment [3], the percent response of DMSO control is 105% (inactive). Further, the GFP response, % of DMSO in experiment [5] was 96.4% (inactive). The compound further registered a double positive events in experiment [6] of 49.2%. The vesicle binding response in experiment [6] is 158% (inactive). Also, the values for the inhibition in experiment [7], in experiment [10] and in experiment [14] were -13.3% (inactive), -7.65% (inactive) and 3% (inactive), respectively. The superoxide response (% of plate) in experiment [8] is 98.5% (inactive). Further, the aptamer binding inhibition in experiment [9] was 1% (inactive). Also, in experiment [11], the response is 0.15% (inactive). Further, the binding (% of control) in experiment [12] was 99.3% (inactive). For the same compound, the efflux inhibition (fraction of control) in experiment [13] was -0.12 (inactive). For the same compound, the differentiation response in [15] was -8.27% (inactive).

With `CC(C)[N+](C)(CCOC(=O)C1c2ccccc2Oc2ccccc21)C(C)C`, the percent of DMSO control GFP in [1] was 99.6% (inactive). For the same compound, the GFP response vs DMSO was 101% (inactive) in [2] and 85.3% (inactive) in experiment [4]. Moreover, in [3], the percent response of DMSO control is 109% (inactive). Besides, the GFP response, % of DMSO in [5] was 101% (inactive). This compound displayed a double positive events in experiment [6] of 56%. For the same compound, the vesicle binding response in [6] was 192% (inactive). Besides, the inhibition in experiment [7] was 1.62% (inactive); in [10], -3.24% (inactive); in [14] it was 7% (inactive). Also, in experiment [8], the superoxide response (% of plate) was 81.9% (inactive). In addition, the aptamer binding inhibition in [9] is 0% (inactive). The response in experiment [11] was 9.45% (inactive). Further, the binding (% of control) in experiment [12] was 97.3% (inactive). In addition, the efflux inhibition (fraction of control) in experiment [13] is -0.09 (inactive). For the same compound, in [15], the differentiation response is 1.41% (inactive).

Take `COc1ccccc1-c1ccc(/C=C2/C=C(CC(C)C)OC2=O)o1`: the percent of DMSO control GFP in experiment [1] was 99.5% (inactive). Further, the GFP response vs DMSO was 101% (inactive) in [2] and 105% (inactive) in experiment [4]. In addition, the percent response of DMSO control in [3] was 93% (inactive). Besides, in experiment [5], the GFP response, % of DMSO was 90.1% (inactive). The same compound gave a double positive events in experiment [6] of 58.1%. In addition, in [6], the vesicle binding response is 120% (inactive). Besides, the inhibition in experiment [7] was -43.1% (inactive); in [10] it was 2.34% (inactive); in experiment [14], 5% (inactive). For the same compound, in experiment [8], the superoxide response (% of plate) is 103% (inactive). In experiment [9], the aptamer binding inhibition was 2% (inactive). Besides, in experiment [11], the response is 1.04% (inactive). Moreover, the binding (% of control) in experiment [12] was 99.5% (inactive). Besides, in [13], the efflux inhibition (fraction of control) was 0.75 (active). For the same compound, in experiment [15], the differentiation response was -22.8% (inactive).
